The numbers were not newly measured in PubChem BioAssay AID977611, which cites them from elsewhere.

A short description of the series: PubChem AID 977611. As to conditions: PDB protein-ligand complexes, literature Kd.

In all, about 3,900 compounds went through this assay and about 3,900 (100%) were called active. Cut-off not given; nearly all actives show Kd up to about 4200 µM. So high a share suggests a set chosen from earlier hits. The list shows a part of the results. *1 amine or outer side, *2 acyl side, *3 side chain or, on linkers, in order; H or OH if unused. Positions of bridges follow the written chain, without caps; N, C: chain ends. Where a SMILES comes first, the peptide text is derived from it. Non-standard residues stand in square brackets, D forms with d. Residues, ends and D or L forms follow the SMILES beside them. Bridges are numbered along the chain shown (N, C = ends). [ ]: non-standard residue; d: D form. Orn(CH(NH2)2) = NC(N)NCCC[C@H](N)C(=O)O; TBMB = c1c(C[*:1])cc(C[*:3])cc1C[*:2]

Broadly, the Kd is a measure of binding affinity in units of concentration. Take `CC(C)[C@@H]1NC(=O)[C@H](CCC(=O)O)NC(=O)[C@H](Cc2ccc(O)cc2)NC(=O)[C@H](CCCNC(N)N)NC(=O)[C@H](CO)NC(=O)[C@@H](NC(=O)[C@H](C)N)CSCc2cc3cc(c2)CSC[C@H](NC(=O)[C@H](CC(=O)O)NC1=O)C(=O)N[C@@H](CCCNC(N)N)C(=O)NCC(=O)N[C@@H](CCCNC(N)N)C(=O)NCC(=O)N[C@@H](CO)C(=O)N[C@@H](C)C(=O)N[C@H](C(=O)O)CSC3` (H-ACS[Orn(CH(NH2)2)]YEVDC[Orn(CH(NH2)2)]G[Orn(CH(NH2)2)]GSAC-OH; linker 2-9-16 via TBMB): the Kd (protein: Urokinase-type plasminogen activator, PDB entry 3qn7) was 0.157 µM (active). Regarding `CC(C)C[C@@H]1NC(=O)[C@H](C)NC(=O)[C@H](CCCNC(N)N)NC(=O)[C@H](CO)NC(=O)[C@H](CO)NC(=O)[C@H](CC(C)C)NC(=O)[C@H](CC(N)=O)NC(=O)[C@H](Cc2ccc(O)cc2)NC(=O)[C@H](CCC(N)=O)NC(=O)[C@@H](N)CSSC[C@@H](C(=O)O)NC(=O)[C@H](CCCCN)NC1=O`, the dissociation constant (Kd) (protein: cetuximab Fab, PDB entry 4gw5) was 3.5 µM (active). With `CSCC[C@@H]1NC(=O)[C@H](CCC(=O)O)NC(=O)[C@H](Cc2ccc(O)cc2)NC(=O)[C@H](CO)NC(=O)[C@H](CC(=O)O)NC(=O)[C@H](C)NC(=O)CNC(=O)[C@@H](N)CSSC[C@@H](C(=O)O)NC(=O)[C@H](CCCCN)NC(=O)[C@H](CCCNC(N)N)NC(=O)[C@H](C(C)C)NC(=O)CNC(=O)[C@H](CC(=O)O)NC(=O)[C@H](CCC(=O)O)NC(=O)[C@H](CCC(=O)O)NC1=O` (H-CGADSYEMEEDGV[Orn(CH(NH2)2)]KC-OH; disulfide 1-16), the Kd reads like this: (protein: mAb175 Antibody targeting a locally misfolded region of tumor associated EGFR, PDB entry 3g5y) 0.035 µM (active); (protein: mAb806 Antibody targeting a locally misfolded region of tumor associated EGFR, PDB entry 3g5v) 0.016 µM (active).

For the compound `CC(C)C[C@@H]1NC(=O)[C@H](CCCNC(N)N)NC(=O)[C@H](CCCNC(N)N)NC(=O)[C@H]([C@@H](C)O)NC(=O)[C@H](CO)NC(=O)[C@H](CC(C)C)NC(=O)[C@H](CC(=O)O)NC(=O)[C@H](Cc2ccccc2)NC(=O)[C@H](CCC(N)=O)NC(=O)[C@@H](N)CSSC[C@@H](C(=O)O)NC(=O)[C@H](CCCCN)NC1=O`, the dissociation constant (Kd) (protein: cetuximab Fab, PDB entry 4gw1) was 0.43 µM (active). Turning to `OC(C[n+]1cccc(F)c1)([P+](O)(O)O)[P+](O)(O)O`, the dissociation constant Kd (protein: Leshmaniasis major Farnesyl diphosphate synthase, PDB entry 4k10) is 0.12 µM (active). Consider `OC(C[n+]1cccc(-c2ccccc2)c1)([P+](O)(O)O)[P+](O)(O)O`, for which the Kd (protein: Leshmaniasis major Farnesyl diphosphate synthase, PDB entry 4jzb) is 0.342 µM (active). In the case of `Oc1ccccc1CNc1cc(NCc2ccccc2O)ncn1`, the Kd (protein: Caspase-6, PDB entry 4nbn) is 44 µM (active). Turning to `Cc1cccnc1NCc1ccccc1O`, the equilibrium dissociation constant (Kd) (protein: proCaspase-6, PDB entry 4nbk) was 136 µM (active). On to `C[C@@H]1OC[C@@H](O)[C@H](O)[C@@H]1O`, for which, under “protein: PUTATIVE FUCOSE-BINDING LECTIN PROTEIN(R17A mutant), PDB entry 3zi8”, the Kd is 2.2 µM (active).

Take `C=C(CC[C@]12O[C@H](C(=O)O)[C@@](O)(C(=O)O)[C@](C(=O)O)(O1)[C@H](OC(=O)/C=C/[C@@H](C)C[C@@H](C)CC)[C@H]2O)[C@@H](OC(C)=O)[C@H](C)Cc1ccccc1`: the Kd runs as follows: (protein: Dehydrosqualene synthase, PDB entry 3vje) 0.0097 µM (active); (protein: Squalene synthase, PDB entry 3vjc) 0.0189 µM (active). Turning to `COc1ccc(CNC(=O)c2cc3ccccc3cc2CN(C)Cc2cccc(OC)c2C(=O)O)cc1`, where the note is “protein: HIV integrase, PDB entry 4cig”, the Kd was 214 µM (active). On to `COc1ccc(CNC(=O)c2cc3c(cc2CN(C)Cc2cccc(OC)c2C(=O)O)OCO3)cc1`, for which, for the setting “protein: HIV integrase, PDB entry 4cjr”, the dissociation constant (Kd) is 793 µM (active). `C=CCN(Cc1ccccc1C(=O)NCc1ccc(OC)cc1)Cc1ccc2c(c1C(=O)O)OC[C@H](CCC(=O)O)O2`: the Kd (protein: INTEGRASE, PDB entry 4ceb) was 1080 µM (active). With `O=C(O)CCC(=O)C1=CC=C[C@@H](O)[C@@H]1C(=O)O`, the Kd (protein: E. Coli 2-succinyl-6-hydroxy-2,4-cyclohexadiene-1-carboxylate synthase (MenH), PDB entry 4myd) was 28 µM (active). `Nc1ccc(C(=O)N[C@@H](C(=O)NO)c2ccc(-n3cccn3)cc2)cc1`: the equilibrium dissociation constant (Kd) (protein: M17 leucyl aminopeptidase A-M17, PDB entry 4r7m) is 0.011 µM (active). For `COC(=O)N1CC[C@@H]2[C@H]1CCC[C@@]2(O)C#Cc1cccc(C)c1`, for the setting “protein: Metabotropic glutamate receptor 5, Lysozyme, Metabotropic glutamate receptor 5 chimera, PDB entry 4oo9”, the Kd is 0.00086 µM (active). `CO[C@@H]1O[C@@H](C(=O)O)[C@@H](O[C@H]2O[C@H](CO)[C@@H](O)[C@H](OS(O)(O)O)[C@H]2NS(O)(O)O)[C@H](O)[C@H]1OS(O)(O)O`: the equilibrium dissociation constant (Kd) (protein: Fibroblast growth factor 2 FGF2, PDB entry 4oee) was 1.73 µM (active).
